The source of these data is the supplement of paper PMC10503962.

The test has as its system Trichuris muris adult worms. Put plainly: mean motility score (Paragon pixel variance) of adult worms (arbitrary units); higher = more motile worms, i.e. less anthelmintic effect; extreme values may be limits of the assay. As to conditions: 100 µM; 24 h. In a few lines: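 In 96-well plates, one adult Trichuris muris worm from infected NOD SCID mice went into each well with 100 μL RPMI-1640, antibiotics and drug at 100 μM (1% v/v DMSO). After 24 h at 37°C and 5% CO2, the plates were filmed on an automated phenotyping platform. Paragon pixel-variance analysis gave the motility score, which was averaged across replicate wells.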
On to `Cc1ccc(O)c(-n2nc3ccccc3n2)c1` [drometrizole], for which the mean motility score stood at 2400.
With `Nc1nc(O)c2ncn(COC(CO)CO)c2n1` [ganciclovir] the figure was 2950.
With `CCN(CC)CCOC(=O)C1(C2CCCCC2)CCCCC1.Cl` [dicyclomine hydrochloride] the figure was 4250; with `CC(C)[C@H](N)C(=O)OCCOCn1cnc2c(=O)nc(N)[nH]c21.Cl` [valacyclovir hydrochloride], 4300.
The same measure for `CCC[C@H](N[C@@H](C)C(=O)N1[C@H](C(=O)O)C[C@@H]2CCCC[C@@H]21)C(=O)OCC` [perindopril]: 3860.
For the molecule `Cc1cc(C2CCCCC2)n(O)c(=O)c1` [ciclopirox], the mean motility score stood at 3190.
With `Cc1ccc(C)c(OCCCC(C)(C)C(=O)O)c1` [gemfibrozil] the figure was 3280; with `CN1CCN(CCOc2cc(OC3CCOCC3)c3c(Nc4c(Cl)ccc5c4OCO5)ncnc3c2)CC1` [saracatinib], 1640; with `Cc1c(O)cccc1C(=O)N[C@@H](CSc1ccccc1)[C@H](O)CN1C[C@H]2CCCC[C@H]2C[C@H]1C(=O)NC(C)(C)C` [nelfinavir], 1430.
With `CCCNCC(O)COc1ccccc1C(=O)CCc1ccccc1` (stereo not drawn) [propafenone] the figure was 1050; with `Cc1nc(Nc2ncc(C(=O)Nc3c(C)cccc3Cl)s2)cc(N2CCN(CCO)CC2)n1` [dasatinib], 1190; with `COc1ccc2cc([C@@H](C)C(=O)O)ccc2c1` [(R)-naproxen], 1390.
`O=C1O[C@H](CO)[C@@H](O)[C@H](O)[C@H]1O` [gluconolactone] gave a mean motility score of 2100.
In the case of `Cl.O=C1CC2(CCCC2)CC(=O)N1CCCCN1CCN(c2ncccn2)CC1` [buspirone hydrochloride], the mean motility score worked out at 4250.
The same measure for `CS(=O)(=O)OCCCCOS(C)(=O)=O` [busulfan]: 3180; for `COc1c2occc2cc2ccc(=O)oc12` [methoxsalen]: 4190; for `CC(=O)Oc1cc(C(C)C)c(OCCN(C)C)cc1C.Cl` [moxisylyte hydrochloride]: 1780.
With `CNC(=O)c1cc(Oc2ccc(NC(=O)Nc3ccc(Cl)c(C(F)(F)F)c3)cc2)ccn1` [sorafenib] the figure was 781; with `OCCN1CCN(CCCN2c3ccccc3Sc3ccc(Cl)cc32)CC1` [perphenazine], 175.
With `C[C@H](Cc1cc2c(c(C(N)=O)c1)N(CCCO)CC2)NCCOc1ccccc1OCC(F)(F)F` [silodosin] the figure was 3810; with `O=C(CCCN1CC=C(n2c(O)nc3ccccc32)CC1)c1ccc(F)cc1` [droperidol], 2120.
In the case of `CCCC(=O)O[C@]1(C(=O)COC(C)=O)CC[C@H]2[C@@H]3C[C@H](F)C4=CC(=O)C=C[C@]4(C)[C@@]3(F)[C@@H](O)C[C@@]21C` [difluprednate], the mean motility score was 3520.
With `CN/C(=N/CCSCc1nc[nH]c1C)NC#N` [cimetidine] the figure was 2750; with `COc1ccc([C@@H]2Sc3ccccc3N(CCN(C)C)C(=O)[C@@H]2OC(C)=O)cc1` [diltiazem], 2070; with `CCc1c2c(nc3ccc(OC(=O)N4CCC(N5CCCCC5)CC4)cc13)-c1cc3c(c(=O)n1C2)COC(=O)[C@]3(O)CC` [irinotecan], 2280.
On to `Cc1cn([C@H]2C=C[C@@H](CO)O2)c(=O)[nH]c1=O` [stavudine], for which the mean motility score worked out at 2180.
The same measure for `NS(=O)(=O)c1cc2c(cc1C(F)(F)F)NCNS2(=O)=O` [hydroflumethiazide]: 1060.
For `CCOc1ccccc1OCCN[C@H](C)Cc1ccc(OC)c(S(N)(=O)=O)c1.Cl` [tamsulosin hydrochloride], the mean motility score turned out to be 2890.
Take `OCc1ccccc1` [benzyl alcohol]: the mean motility score worked out at 2390.
For the molecule `O=C(O)/C=C/C(=O)O` [fumaric acid], the mean motility score was found to be 3100.
With `Cc1nc2ccc(CN(C)c3ccc(C(=O)N[C@@H](CCC(=O)O)C(=O)O)s3)cc2c(=O)[nH]1` [raltitrexed] the figure was 3030; with `CCN1CCCC1CNC(=O)c1cc(S(N)(=O)=O)ccc1OC` (stereo not drawn) [sulpiride], 2290.
In turn, `C[C@@H]1CN(c2c(F)c(N)c3c(=O)c(C(=O)O)cn(C4CC4)c3c2F)C[C@H](C)N1` [sparfloxacin] came in with a mean motility score of 3980.
Regarding `COC(=O)[C@H]1[C@H]2C[C@@H]3c4[nH]c5cc(OC)ccc5c4CCN3C[C@H]2C[C@@H](OC(=O)c2cc(OC)c(OC)c(OC)c2)[C@@H]1OC` [reserpine], the mean motility score was 2180.
With `Cc1nc2n(c(=O)c1CCN1CCC(c3noc4cc(F)ccc34)CC1)CCCC2` [risperidone] the figure was 2130; with `N=C(NCCCCCCNC(=N)NC(=N)Nc1ccc(Cl)cc1)NC(=N)Nc1ccc(Cl)cc1` [chlorhexidine], 320; with `COc1cc(C(=O)NS(=O)(=O)c2ccccc2C)ccc1Cc1cn(C)c2ccc(NC(=O)OC3CCCC3)cc12` [zafirlukast], 0.
On to `CCCCOc1ccc(OCCCN2CCOCC2)cc1.Cl` [pramoxine hydrochloride], for which the mean motility score amounted to 1260.
